Inconclusive results are not listed. Activity calls are given as the source filed them. The calls were made as follows, unless noted: active = hit-call score of the fitted dose curve at least 0.9, where 1 is the maximum; inactive = score below 0.9.
Key:
[1] = molecular target: human Retinoid X Receptor beta (RXRb), RXRB (gene 6257) (UniProt P28702); assay: ATG_RXRb_TRANS: Attagene TRANS-FACTORIAL HepG2 Assay for human Retinoid X Receptor beta (RXRb) (AID 2283013; active = hit-call score of the fitted dose curve at least 0.9, where 1 is the maximum)
Summary of the method: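 Transfect HepG2 with GAL4-UAS multi-reporter constructs (chimeric NR-Gal4, TRANS format); dose compound 24 h; isolate RNA, RT-PCR, FAM primer extension, HpaI digest; quantify by capillary electrophoresis; positive direction vs DMSO.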

[2] = read-out: E-selectin (Homo sapiens) (UniProt P16581); assay: BSK_3C_Eselectin: BioMAP Diversity Plus: 3C Assay for Eselectin Biomarker Activity (AID 2283015); conditions: primary human endothelial cells (HUVEC); actives raise or lower the signal;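 also: cell surface E-selectin protein quantified by ELISA 24 h after dosing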
Summary of the method: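 Endpoint derived by bidirectional fitting against DMSO vehicle; signal is ELISA-detected E-selectin from primary HUVEC at 24 h post-dosing, with parallel SRB staining (0.1% SRB, 560 nm) flagging cytotoxicity.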

[3] = read-out: Interleukin-1 alpha (IL1a), IL1A (gene 3552); assay: BSK_BE3C_IL1a: BioMAP Diversity Plus: BE3C Assay for Interleukin-1 alpha (IL1a) Biomarker Activity (AID 2283016); conditions: primary human bronchial epithelial cells; actives raise or lower the signal
Summary of the method: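 BE3C primary human bronchial epithelium; cpd 24 h; IL-1a by ELISA; bidirectional fit vs DMSO; parallel SRB (0.1% SRB, 10% TCA fix, 560 nm) for cytotoxicity.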

[4] = read-out: Monocyte Chemoattractant Protein-1 (MCP1), CCL2 (gene 6347); assay: BSK_3C_MCP1: BioMAP Diversity Plus: 3C Assay for Monocyte Chemoattractant Protein-1 (MCP1) Biomarker Activity (AID 2283017); conditions: primary human endothelial cells (HUVEC); actives raise or lower the signal
Summary of the method: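 Using human vascular primary endothelium, researchers measured MCP-1 by ELISA 24 h after treatment, with DMSO serving as negative control for bidirectional fitting.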

[5] = read-out: Monocyte Chemoattractant Protein-1 (MCP1), CCL2 (gene 6347); assay: BSK_4H_MCP1: BioMAP Diversity Plus: 4H Assay for Monocyte Chemoattractant Protein-1 (MCP1) Biomarker Activity (AID 2283018); conditions: primary human endothelial cells (HUVEC); actives raise or lower the signal
Summary of the method: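 ELISA read-out of MCP-1 from human vascular endothelial primary cells taken at 24 hours after compound exposure. Activity was fitted in both directions relative to DMSO, which served as negative control.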

[6] = read-out: Human Leukocyte Antigen - DR isotype (HLADR), HLA-DRA (gene 3122); assay: BSK_3C_HLADR: BioMAP Diversity Plus: 3C Assay for Human Leukocyte Antigen - DR isotype (HLADR) Biomarker Activity (AID 2283019); conditions: primary human endothelial cells (HUVEC); actives raise or lower the signal
Summary of the method: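 Compound added to primary HUVEC cultures, 24 h incubation, then HLA-DR determined by ELISA; endpoint derived by bidirectional fitting relative to DMSO negative control.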

[7] = read-out: Interleukin-8 (IL8), CXCL8 (gene 3576); assay: BSK_3C_IL8: BioMAP Diversity Plus: 3C Assay for Interleukin-8 (IL8) Biomarker Activity (AID 2283020); conditions: primary human endothelial cells (HUVEC); actives raise or lower the signal
Summary of the method: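 ELISA read-out of IL-8 from human umbilical vein endothelium, measured 24 h after chemical dosing. Activity is expressed relative to DMSO negative control, with both increases and decreases fitted.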

[8] = read-out: Monokine induced gamma interferon (MIG), CXCL9 (gene 4283); assay: BSK_3C_MIG: BioMAP Diversity Plus: 3C Assay for Monokine induced gamma interferon (MIG) Biomarker Activity (AID 2283021); conditions: primary human endothelial cells (HUVEC); actives raise or lower the signal
Summary of the method: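 Read-out is ELISA detection of MIG on human umbilical vein endothelial cells, taken 24 h after dosing. Gain or loss of signal was scored relative to DMSO controls using bidirectional curve fitting.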

[9] = molecular target: human Vitamin D Receptor (VDR), VDR (gene 7421) (UniProt P11473); assay: ATG_VDR_TRANS: Attagene TRANS-FACTORIAL HepG2 Assay for human Vitamin D Receptor (VDR) (AID 2283022; active = hit-call score of the fitted dose curve at least 0.9, where 1 is the maximum)
Summary of the method: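 Multiplexed TRANS reporter in HepG2; 24 h treatment; reporter mRNA by RT-PCR plus capillary electrophoresis; upregulation scored relative to DMSO.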

[10] = BSK_3C_SRB: Viability Assessment in the BioMAP Diversity Plus: 3C Assay (AID 2283023); conditions: primary human endothelial cells (HUVEC);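 also: fitted both ways against DMSO so a hit may be signal rise or drop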
Summary of the method: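 Overt cytotoxicity is gauged in parallel confluent HUVEC cultures by SRB total-protein staining at the time of biomarker measurement, 24 h after dosing. Gain or loss of signal is fitted versus DMSO.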

[11] = read-out: Matrix Metallopeptidase 1 (MMP1), MMP1 (gene 4312); assay: BSK_BE3C_MMP1: BioMAP Diversity Plus: BE3C Assay for Matrix Metallopeptidase 1 (MMP1) Biomarker Activity (AID 2283024); conditions: primary human bronchial epithelial cells; actives raise or lower the signal
Summary of the method: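 Human bronchial epithelial cells (BE3C system) exposed to compound for 24 h; MMP1 then quantified by ELISA. Activity was fitted in both directions relative to DMSO.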

[12] = BSK_3C_Vis: BioMAP Diversity Plus: 3C Assay for Morphology Visualization (AID 2283025); conditions: primary human endothelial cells (HUVEC);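 also: fitted both ways so gain or loss versus DMSO counts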;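 as to AC50: light microscopy image of cell morphology used as background control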
Summary of the method: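 Chemicals were added to primary human umbilical vein endothelium, cells were incubated 24 h, and morphology was then visualized by light microscopy. Gain or loss of signal was fitted bidirectionally relative to DMSO.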

[13] = read-out: Pselectin, SELP (gene 6403); assay: BSK_4H_Pselectin: BioMAP Diversity Plus: 4H Assay for Pselectin Biomarker Activity (AID 2283026); conditions: primary human endothelial cells (HUVEC); actives raise or lower the signal
Summary of the method: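 ELISA read-out of P-selectin on human umbilical vein endothelium after 24 h of dosing. Values derive from bidirectional fitting relative to DMSO. Parallel SRB protein staining flagged overt cytotoxicity.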

[14] = BSK_4H_SRB: Viability Assessment in the BioMAP Diversity Plus: 4H Assay (AID 2283027); conditions: primary human endothelial cells (HUVEC);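 also: cells exposed to compound for 24 h before staining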
Summary of the method: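 Human umbilical vein endothelial cells, 24 h after chemical dosing; total protein measured by 0.1% sulforhodamine B staining after 10% TCA fixation, read at 560 nm. Bidirectional fitting against DMSO.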

[15] = BSK_BE3C_SRB: Viability Assessment in the BioMAP Diversity Plus: BE3C Assay (AID 2283028); conditions: primary human bronchial epithelial cells
Summary of the method: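 SRB total-protein staining (0.1%, after TCA fixation) of chemically dosed human bronchial epithelial primary cells at 24 h; DMSO serves as the negative control for bidirectional curve fitting.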

[16] = read-out: Thrombomodulin, THBD (gene 7056); assay: BSK_3C_Thrombomodulin: BioMAP Diversity Plus: 3C Assay for Thrombomodulin Biomarker Activity (AID 2283029); conditions: primary human endothelial cells (HUVEC); actives raise or lower the signal
Summary of the method: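 Read-out is ELISA of thrombomodulin on human umbilical vein endothelium 24 h after chemical dosing. Gain or loss of signal is scored relative to DMSO. Overt cytotoxicity is checked in parallel cultures by sulforhodamine B staining.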

[17] = molecular target: Retinoic acid receptor RXR-alpha (Homo sapiens) (UniProt P19793); assay: ATG_RXRa_TRANS: Attagene TRANS-FACTORIAL HepG2 Assay for human Retinoid X Receptor alpha (RXRa) (AID 2283012; active = hit-call score of the fitted dose curve at least 0.9, where 1 is the maximum)
Summary of the method: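 Transient transfection of human HepG2 with multiple GAL4-UAS reporter constructs; 24 h compound exposure; total RNA isolated, reverse-transcribed, PCR-amplified, 6-FAM labelled, HpaI-cut, resolved by capillary electrophoresis. Positive-direction fit versus DMSO.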

[18] = molecular target: human Thyroid Receptor alpha (THRa1), THRA (gene 7067) (UniProt P10827); assay: ATG_THRa1_TRANS: Attagene TRANS-FACTORIAL HepG2 Assay for human Thyroid Receptor alpha (THRa1) (AID 2283014; active = hit-call score of the fitted dose curve at least 0.9, where 1 is the maximum)
Summary of the method: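 Measured here is mRNA from a GAL4-UAS reporter in transfected HepG2 cells carrying a Gal4-fused receptor, 24 h post-dose. DMSO served as negative control and baseline.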

Measured: AC50

Chain of E-selectin (Homo sapiens) (P16581 whole entry, looked up): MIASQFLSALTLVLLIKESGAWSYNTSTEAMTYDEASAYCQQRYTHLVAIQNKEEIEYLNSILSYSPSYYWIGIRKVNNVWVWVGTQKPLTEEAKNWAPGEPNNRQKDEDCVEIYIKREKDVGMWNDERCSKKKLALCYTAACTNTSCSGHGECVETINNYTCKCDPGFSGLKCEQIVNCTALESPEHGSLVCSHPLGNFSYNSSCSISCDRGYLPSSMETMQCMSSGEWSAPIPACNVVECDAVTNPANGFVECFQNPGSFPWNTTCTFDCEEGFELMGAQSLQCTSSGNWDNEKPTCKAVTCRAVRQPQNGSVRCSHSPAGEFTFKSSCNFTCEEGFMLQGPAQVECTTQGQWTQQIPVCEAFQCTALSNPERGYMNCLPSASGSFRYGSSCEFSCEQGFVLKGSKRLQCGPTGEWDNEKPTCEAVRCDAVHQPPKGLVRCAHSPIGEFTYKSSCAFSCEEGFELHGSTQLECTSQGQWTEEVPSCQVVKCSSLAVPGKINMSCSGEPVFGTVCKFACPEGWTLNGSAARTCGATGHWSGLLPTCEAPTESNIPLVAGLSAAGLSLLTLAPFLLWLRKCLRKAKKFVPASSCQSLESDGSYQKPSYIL
Chain of human Thyroid Receptor alpha (THRa1), THRA (gene 7067) (P10827 whole entry, looked up, the tested form may be a part): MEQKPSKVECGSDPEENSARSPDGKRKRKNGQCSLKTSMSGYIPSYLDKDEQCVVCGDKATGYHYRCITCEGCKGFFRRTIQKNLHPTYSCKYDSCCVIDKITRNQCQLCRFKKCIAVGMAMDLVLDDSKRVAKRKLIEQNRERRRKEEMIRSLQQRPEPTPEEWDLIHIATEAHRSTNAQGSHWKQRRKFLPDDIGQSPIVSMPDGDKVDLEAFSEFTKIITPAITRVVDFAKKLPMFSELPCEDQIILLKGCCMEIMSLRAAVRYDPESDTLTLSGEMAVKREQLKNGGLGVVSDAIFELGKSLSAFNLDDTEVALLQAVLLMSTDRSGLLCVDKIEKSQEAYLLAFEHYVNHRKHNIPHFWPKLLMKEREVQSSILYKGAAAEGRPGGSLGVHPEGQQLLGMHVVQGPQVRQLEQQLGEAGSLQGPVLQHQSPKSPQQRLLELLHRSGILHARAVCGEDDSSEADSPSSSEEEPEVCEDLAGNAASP
Chain of human Vitamin D Receptor (VDR), VDR (gene 7421) (P11473 whole entry, looked up): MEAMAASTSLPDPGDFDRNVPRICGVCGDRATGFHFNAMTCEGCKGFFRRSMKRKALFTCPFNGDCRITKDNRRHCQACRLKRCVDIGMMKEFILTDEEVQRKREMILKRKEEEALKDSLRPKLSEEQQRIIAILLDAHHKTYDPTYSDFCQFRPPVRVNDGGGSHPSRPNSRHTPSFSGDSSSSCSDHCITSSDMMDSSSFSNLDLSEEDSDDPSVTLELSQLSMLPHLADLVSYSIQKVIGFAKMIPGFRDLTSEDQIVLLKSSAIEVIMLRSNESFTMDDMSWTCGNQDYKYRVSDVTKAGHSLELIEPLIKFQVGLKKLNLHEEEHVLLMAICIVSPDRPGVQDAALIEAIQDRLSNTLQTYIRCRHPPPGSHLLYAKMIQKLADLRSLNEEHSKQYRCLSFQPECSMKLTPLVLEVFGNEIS
Chain of human Retinoid X Receptor beta (RXRb), RXRB (gene 6257) (P28702 whole entry, looked up, the tested form may be a part): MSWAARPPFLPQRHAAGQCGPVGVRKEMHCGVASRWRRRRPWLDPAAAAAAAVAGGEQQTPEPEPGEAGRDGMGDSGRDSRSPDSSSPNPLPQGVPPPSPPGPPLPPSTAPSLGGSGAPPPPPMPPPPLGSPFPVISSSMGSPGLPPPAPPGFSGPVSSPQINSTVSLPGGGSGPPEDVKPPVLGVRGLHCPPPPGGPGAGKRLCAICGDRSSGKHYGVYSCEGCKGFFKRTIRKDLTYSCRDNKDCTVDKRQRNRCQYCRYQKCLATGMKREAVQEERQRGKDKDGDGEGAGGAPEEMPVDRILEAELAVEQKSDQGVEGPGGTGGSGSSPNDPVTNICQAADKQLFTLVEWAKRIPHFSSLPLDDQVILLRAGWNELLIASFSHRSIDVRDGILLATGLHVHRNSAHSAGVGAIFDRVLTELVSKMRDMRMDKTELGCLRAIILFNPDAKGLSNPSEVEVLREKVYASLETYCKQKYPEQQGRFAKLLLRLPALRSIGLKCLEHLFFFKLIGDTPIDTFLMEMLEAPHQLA
Chain of Retinoic acid receptor RXR-alpha (Homo sapiens) (P19793 whole entry, looked up, the tested form may be a part): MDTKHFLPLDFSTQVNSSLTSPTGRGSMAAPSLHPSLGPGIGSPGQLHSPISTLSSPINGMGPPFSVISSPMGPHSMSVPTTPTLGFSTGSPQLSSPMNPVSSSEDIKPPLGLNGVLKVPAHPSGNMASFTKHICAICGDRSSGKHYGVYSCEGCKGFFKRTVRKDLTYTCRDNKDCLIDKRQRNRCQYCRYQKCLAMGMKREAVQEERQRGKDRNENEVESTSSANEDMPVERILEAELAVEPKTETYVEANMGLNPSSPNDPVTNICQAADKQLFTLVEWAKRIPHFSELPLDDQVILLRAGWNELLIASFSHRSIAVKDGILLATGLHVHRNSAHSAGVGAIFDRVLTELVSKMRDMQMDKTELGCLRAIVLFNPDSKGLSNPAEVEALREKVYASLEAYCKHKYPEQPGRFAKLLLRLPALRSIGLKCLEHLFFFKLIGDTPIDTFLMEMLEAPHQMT

Nc1ccn([C@@H]2O[C@H](CO)[C@@H](O)[C@@H]2O)c(=O)n1
inactive: [1] | [2] | [3] | [4] | [5] | [6] | [7] | [8] | [9] | [11] | [13] | [14] | [15] | [16]
active: [10] 7440 nM | [12] 39000 nM

NC(=O)N1c2ccccc2C=Cc2ccccc21
inactive: [17] | [18] | [2] | [3] | [4] | [5] | [6] | [7] | [8] | [10] | [11] | [12] | [13] | [14] | [15] | [16]

CC(C)CC(C)O (stereo unspecified)
inactive: [2] | [3] | [4] | [5] | [6] | [7] | [8] | [10] | [11] | [12] | [13] | [14] | [15] | [16]

CCCOc1ccc(S(=O)(=O)N2CCN(CC)CC2)cc1-c1nc2c(CC)n(Cc3ccccn3)nc2c(=O)[nH]1
inactive: [1] | [2] | [3] | [4] | [5] | [7] | [8] | [9] | [10] | [11] | [12] | [13] | [14] | [15] | [16]

CCOc1ccc2[nH]cc(C(=O)NCc3ccccc3)c(=O)c2n1
inactive: [1] | [18] | [2] | [3] | [4] | [5] | [6] | [7] | [8] | [9] | [10] | [11] | [12] | [13] | [14] | [15] | [16]

Cn1cc[nH]c1=S
inactive: [1] | [2] | [3] | [4] | [5] | [6] | [7] | [8] | [10] | [11] | [12] | [13] | [14] | [15] | [16]

OCCNCCO
inactive: [2] | [3] | [4] | [5] | [7] | [8] | [10] | [11] | [12] | [13] | [14] | [15] | [16]

CCCc1ccccc1
inactive: [1] | [18] | [2] | [3] | [4] | [5] | [6] | [7] | [8] | [9] | [10] | [11] | [12] | [13] | [14] | [15] | [16]

Cc1nc(-c2ccccn2)ncc1C(=O)Nn1cc(C)c2cc(F)ccc21
inactive: [18] | [2] | [3] | [4] | [5] | [7] | [8] | [9] | [11] | [12] | [13] | [14] | [15] | [16]
active: [6] 20000 nM | [10] 20000 nM

OC(Cn1cncn1)(Cn1cncn1)c1ccc(F)cc1F
inactive: [1] | [18] | [2] | [3] | [4] | [5] | [7] | [8] | [9] | [10] | [11] | [12] | [13] | [14] | [15] | [16]

CC(C)c1nnc2ccc(-c3ocnc3-c3cc(F)ccc3F)cn12
inactive: [1] | [2] | [3] | [5] | [8] | [9] | [12] | [13] | [14] | [15]
active: [4] 1000 nM | [6] 833 nM | [7] 148 nM | [10] 610 nM | [11] 1050 nM | [16] 451 nM
